# Reference: PubChem BioAssay (NCI)
# About 83,000 compounds went through this panel and 20% of them were active in at least one assay; those are over-represented in the sample as a whole.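 The endpoint reported here, percent growth, reads 100 for growth as untreated, 0 for no net growth and -100 for all cells dead.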 A number with no mark means an inactive call. Active and inactive are the calls of the source. How the source made its calls: active means growth percent below 10; inactive means the rest.
# Legend:
# Experiment in all cases: NCI-60 one-dose screen, 48 h (100 = growth as untreated, 0 = no growth, -100 = all killed)
# Conditions in all cases: 10 µM
# SR leukemia = test system: SR leukemia
# RPMI-8226 leukemia = test system: RPMI-8226 leukemia
# OVCAR-8 ovarian = test system: OVCAR-8 ovarian
# OVCAR-5 ovarian = test system: OVCAR-5 ovarian
# OVCAR-4 ovarian = test system: OVCAR-4 ovarian
# SK-OV-3 ovarian = test system: SK-OV-3 ovarian
# IGROV1 ovarian = test system: IGROV1 ovarian
# OVCAR-3 ovarian = test system: OVCAR-3 ovarian
# HS 578T breast = test system: HS 578T breast
# NCI/ADR-RES ovarian = test system: NCI/ADR-RES ovarian
# T-47D breast = test system: T-47D breast
# BT-549 breast = test system: BT-549 breast
# MDA-MB-435 melanoma = test system: MDA-MB-435 melanoma
# SW-620 colon = test system: SW-620 colon
# MCF7 breast = test system: MCF7 breast
# HCC-2998 colon = test system: HCC-2998 colon
# KM12 colon = test system: KM12 colon
# HCT-116 colon = test system: HCT-116 colon
Structure (SMILES),growth (SR leukemia),growth (RPMI-8226 leukemia),growth (OVCAR-8 ovarian),growth (OVCAR-5 ovarian) [%],growth (OVCAR-4 ovarian) [%],growth (SK-OV-3 ovarian),growth (IGROV1 ovarian) [%],growth (OVCAR-3 ovarian),growth (HS 578T breast) [%],growth (NCI/ADR-RES ovarian) [%],growth (T-47D breast) [%],growth (BT-549 breast),growth (MDA-MB-435 melanoma),growth (SW-620 colon) [%],growth (MCF7 breast),growth (HCC-2998 colon),growth (KM12 colon),growth (HCT-116 colon) [%]
O=C(NCCNC(=O)c1ccc(F)cc1)Nc1ccc(-n2cc(-c3ccncc3)c(-c3ccc(Cl)c(O)c3)n2)cc1,-0.62% (active),-35.6% (active),4.62% (active),27.8,37.1,-8.18% (active),20.4,3.59% (active),16.6,77.4,30.1,-24.5% (active),-5.7% (active),15.1,3.7% (active),-28.4% (active),0.713% (active),–
Cc1cc(CCNC=O)c(C)c2c1sc1ccccc12,89.4%,92.4%,97.9%,82.4,85,104%,122,111%,54,97.8,92.8,96.9%,94.5%,102,100%,–,103%,94
COc1ccc(NC(=O)C2CC3C=CC2C3)c([N+](=O)[O-])c1 (stereo unspecified),85.4%,104%,101%,96.5,92.7,102%,108,99.4%,95.4,97.6,98.1,139%,102%,110,101%,–,105%,120
